Test [1] can be described thus: Viability counterscreen for agonist of constitutive androstane receptor (CAR) against the NCATS DSHEA and TCM libraries (AID 1794838).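 Further: cells exposed to compound for 24 h.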 The procedure, abridged:
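In agonist mode, PK11195 is added at 0.75 uM final to HepG2-CYP2B6-hCAR cells dosed with test substances. Cultures incubate 24 h at 37C before a protease-based fluorogenic viability readout.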
On the technique in general: A counterscreen serves to expose hits that act by an unwanted route or on another target.

For test [2], the target named is Nuclear receptor subfamily 1 group I member 3 (Homo sapiens) (UniProt Q14994). In words: Primary qHTS for agonist of constitutive androstane receptor (CAR) against the NCATS DSHEA and TCM libraries (AID 1794839).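 Further: HepG2 cells expressing human CAR with a CYP2B6 reporter plus PK11195 antagonist; luciferase reporter luminescence read with ONE-Glo.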 The procedure, abridged:
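Cells stably carrying hCAR and a CYP2B6 reporter (HepG2 background) are seeded and allowed 5 h to adhere. Substances at multiple concentrations are added alongside 0.75 µM PK11195, and luciferase signal is measured after 24 h.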
On the technique in general: In qHTS, concentration-response curves come from the screen itself.

Test [3] in a line: HepG2 viability counterscreen (readout 2: ATP content) against the NCATS DSHEA and TCM libraries (AID 1794840).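 Further: HepG2 cells exposed to substances for about 24 h.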 In outline:
(§1)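 Cytotoxicity was assessed in HepG2 cells plated at 1,000 cells/well and exposed for about 24 hours to a concentration series. Protease activity and ATP content were measured sequentially in each well.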

The nature of test [4]: HepG2 viability counterscreen (readout 1: protease activity) against the NCATS DSHEA and TCM libraries (AID 1794841).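 Further: cells exposed to compounds for about 24 h before the protease read.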 The procedure, abridged:
as §1

In test [5] the target is Metallo-beta-lactamase type 2 (Klebsiella pneumoniae) (UniProt C7C422). In words: qHTS to identify inhibitors of the New Delhi Metallo-beta-lactamase (NDM): assay validation screen against the NCATS LOPAC Collection (AID 1794843).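 Further: nitrocefin turnover by NDM-1 measured as 485 nm absorbance at plateau; series mostly up to about 38 µM.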 In outline: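 Enzyme 2 nM final, 50 mM HEPES pH 7.0, 1 uM ZnSO4, 0.01% Tween20; cpds in DMSO, preincub w/ enzyme; + nitrocefin (50 uM stock); A485 at plateau; no-enzyme column as blank.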
Sequence of Metallo-beta-lactamase type 2 (Klebsiella pneumoniae) (C7C422 whole entry, looked up): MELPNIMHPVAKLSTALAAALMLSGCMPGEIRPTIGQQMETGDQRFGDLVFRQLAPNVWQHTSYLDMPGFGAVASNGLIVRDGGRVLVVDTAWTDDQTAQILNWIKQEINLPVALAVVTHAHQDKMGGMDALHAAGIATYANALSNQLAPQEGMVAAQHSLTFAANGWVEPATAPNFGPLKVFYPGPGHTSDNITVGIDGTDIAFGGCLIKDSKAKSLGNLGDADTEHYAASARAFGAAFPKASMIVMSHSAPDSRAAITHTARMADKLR

The target in test [6] is Glutathione peroxidase 1 (Homo sapiens) (UniProt P07203). In words: Primary qHTS Assay for Inhibitors of Recombinant Selenoprotein Glutathione Peroxidase 1 (GPX1) (AID 1845191). Further: nearly all actives have a fitted effect of over 65% in size. The procedure, abridged:
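GR-coupled assay: compounds preincubated 30 min at room temperature with GPX1, then reaction started with CHP; final 10 nM GPX1, 1 mM GSH, 0.5 mM CHP, 0.5 mM NADPH, 100 nM GR, 0.01% BSA, pH 7.5 Tris buffer. NADPH fluorescence (340/450 nm) read at 0 and 15 min.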

Test [7] can be described thus: Viability counterscreen for antagonist of constitutive androstane receptor (CAR) against the NCATS DSHEA and TCM libraries (AID 1794837).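 Further: compound exposure lasted 24 h before viability reading.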 In outline:
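Fluorescence from CellTiter-Fluor reports live-cell protease activity in HepG2-CYP2B6-hCAR cells treated for 24 h with substances alongside 48 uM CITCO.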

The target of test [8] is Phenylethanolamine N-methyltransferase (Homo sapiens) (UniProt P11086). Description: Confirmatory Screen for Target Class Profiling of Small Molecule Inhibitors of Methyltransferases (AID 1745852). As to conditions: MTase-Glo luminescence, SAH detection, recombinant enzyme; measured here: PNMT max response; stronger effect = lower value.
Sequence of Phenylethanolamine N-methyltransferase (Homo sapiens) (P11086 whole entry, looked up): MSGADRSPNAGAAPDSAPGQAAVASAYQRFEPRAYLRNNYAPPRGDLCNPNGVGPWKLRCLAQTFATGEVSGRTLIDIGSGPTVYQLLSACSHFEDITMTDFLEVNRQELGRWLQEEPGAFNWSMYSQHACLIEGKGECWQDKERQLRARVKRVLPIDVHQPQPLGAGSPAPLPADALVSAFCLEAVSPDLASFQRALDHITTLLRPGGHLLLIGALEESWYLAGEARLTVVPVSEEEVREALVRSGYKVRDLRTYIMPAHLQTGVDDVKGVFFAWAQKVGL
The nature of test [9]: NCATS anti-infectives library activity on HEK293 viability as a counter-qHTS vs the C. elegans viability qHTS (AID 1745854).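 Further: HEK293 cells exposed to compounds for 24 hr before the viability read.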 The procedure, abridged: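 Cytotoxicity in human HEK293 cells is measured by ATP-dependent CellTiter-Glo luminescence following a 24 hr incubation with titrated library compounds at 37C. Top final concentration is 41.7 uM.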
The nature of test [10]: NCATS anti-infectives library activity on the primary C. elegans qHTS viability assay (AID 1745855; calls by dose curve; further: potency means the concentration at half of the fitted maximal effect). In outline:
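Viability is taken from GFP fluorescence of PE254-GFP-FLuc C. elegans imaged by laser cytometry over 7 days. Ten L1 worms per well grow at 21 °C on TOP10 E. coli capsules with titrated compound; levamisole marks toxicity.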

Structures are written as SMILES. Results filed as inconclusive are left out. A call without a number means that no potency is given here. The source made the active and inactive calls. Unless noted, the call rests on the fitted dose curve; in most records, active means well fitted curve in the direction sought with a large enough effect; inconclusive means small, poorly fitted or top-dose-only effect, or another doubt; inactive means no such curve, though single readings can be large; an effect the other way counts as inactive or inconclusive.

Sequence of Glutathione peroxidase 1 (Homo sapiens) (P07203 whole entry, looked up): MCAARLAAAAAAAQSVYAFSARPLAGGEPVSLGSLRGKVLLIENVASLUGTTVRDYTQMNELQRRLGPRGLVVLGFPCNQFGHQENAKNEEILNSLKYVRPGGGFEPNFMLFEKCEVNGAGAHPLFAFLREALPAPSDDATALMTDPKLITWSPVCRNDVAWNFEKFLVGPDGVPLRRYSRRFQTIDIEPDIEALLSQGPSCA
Sequence of Nuclear receptor subfamily 1 group I member 3 (Homo sapiens) (Q14994 whole entry, looked up): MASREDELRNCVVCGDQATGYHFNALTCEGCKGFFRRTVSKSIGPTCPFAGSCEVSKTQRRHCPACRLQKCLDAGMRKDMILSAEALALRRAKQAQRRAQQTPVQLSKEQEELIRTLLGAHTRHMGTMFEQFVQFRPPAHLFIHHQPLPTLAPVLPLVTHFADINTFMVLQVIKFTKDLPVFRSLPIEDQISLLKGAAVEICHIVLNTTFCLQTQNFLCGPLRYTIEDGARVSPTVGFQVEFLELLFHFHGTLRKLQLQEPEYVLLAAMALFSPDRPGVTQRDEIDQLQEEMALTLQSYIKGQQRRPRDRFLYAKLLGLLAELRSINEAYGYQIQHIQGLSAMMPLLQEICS

As to `O=c1c(O)c(-c2ccc(O)c(O)c2)oc2cc(O)cc(O)c12`, the outcome in [1], in [2], in test [3], in test [4] and in test [5] was “inactive” in each case. Further, in [6], the Potency result was “inactive”.
`Cn1c(=O)c2c(ncn2C)n(C)c1=O`: the outcome in [7], in test [1], in [2], in [3] and in test [4] was “inactive” in each case. For the same compound, the Potency result in test [6] was “inactive”.
As to `Cc1ccc(C(=O)Nc2ccc(S(=O)(=O)O)c3cc(S(=O)(=O)O)cc(S(=O)(=O)O)c23)cc1NC(=O)c1cccc(NC(=O)Nc2cccc(C(=O)Nc3cc(C(=O)Nc4ccc(S(=O)(=O)O)c5cc(S(=O)(=O)O)cc(S(=O)(=O)O)c45)ccc3C)c2)c1`, in test [8], the activity worked out at 6.94%. Also, the outcome in [5] was “inactive”. In test [6], the Potency entry is “inactive”.
On to `Cn1ccc2cc3c(cc21)CCN3C(=O)Nc1cccnc1`, for which the activity in test [8] turned out to be 1.53%. In addition, the outcome in [5] was “inactive”. The Potency entry in [6] is “inactive”.
Take `COc1ccc(C2CNC(=O)C2)cc1OC1CCCC1` (stereo not given): the Potency result in test [9] and in test [6] was “inactive” throughout. The outcome in test [5] was “inactive”.
As for `OCCN(CCO)c1nc(N2CCCCC2)c2nc(N(CCO)CCO)nc(N3CCCCC3)c2n1`, the Potency result in test [9] and in test [6] was “inactive” each time. Further, the Potency in [10] was 0.816 µM (active). For the same compound, in [5], the outcome was “inactive”.
As for `NC12CC3CC(CC(C3)C1)C2`, the Potency result in test [9] and in test [6] was “inactive” each time. For the same compound, the outcome in test [5] was “inactive”.
For `CCc1cccc2c3c([nH]c12)C(CC)(CC(=O)O)OCC3` (stereo not given), the outcome in test [5] was “inactive”. The Potency result in test [6] is “inactive”.
With `NC(=O)NO`, the Potency result in test [9] and in test [6] was “inactive” each time. In addition, in [5], the outcome was “inactive”.
Take `NCCCCCC(=O)O`: in [5], the outcome is “inactive”. Also, the Potency result in [6] is “inactive”.
As for `Cc1cn([C@H]2C[C@H](N=[N+]=[N-])[C@@H](CO)O2)c(=O)[nH]c1=O`, the Potency entry in test [9] and in test [6] was “inactive” each time.
`OCCN1CCN(CCCN2c3ccccc3Sc3ccc(C(F)(F)F)cc32)CC1`: the activity in [8] is -1.22%. In addition, the Potency result in test [10] and in test [6] was “inactive” each time. Further, the outcome in [5] is “inactive”.
Regarding `O=c1[nH]cc(F)c(=O)[nH]1`, the Potency result in test [9] and in [6] was “inactive” in each case. Further, the Potency in test [10] is 6.48 µM (active). For the same compound, the outcome in [5] was “inactive”.

Source of the values: PubChem BioAssay (NCATS).
